High-throughput results as filed in PubChem.
CIT2-GFP yeast – modulators of TOR pathway CIT2-GFP in S. cerevisiae | S. cerevisiae CIT2-GFP strain, flow cytometry, 3 h; 100 means same as DMSO wells | GFP response vs DMSO, % at 10 µM | actives 0.065% (n = 320,000);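 active = GFP response relative to DMSO above a set limit, near the screen mean plus 3 SD, cut at about 150% in these data; inconclusive = Fewer than 70 cells measured for a yeast strain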;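 note: ratio of well median GFP fluorescence to mean of DMSO wells on the plate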
LAP4-GFP MLPCN – yeast TOR pathway LAP4-GFP modulation; actives 0.34% (n = 320,000); S. cerevisiae LAP4-GFP multiplex, flow cytometry GFP, 3 h; median GFP as percent of DMSO wells; GFP response vs DMSO, % at 10 µM;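 active = GFP response vs DMSO above a set limit, about the screen mean plus 3 SD, cut at about 150% in these data; inconclusive = under 70 cell events counted for the yeast strain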
MEP2 TOR yeast – alters MEP2-GFP fluorescence in TOR pathway yeast screen. GFP response vs DMSO, % at 10 µM. S. cerevisiae MEP2-GFP strain, flow cytometry GFP, 3 h; 100% = DMSO control level. actives 0.51% (n = 330,000). AID 2016;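 active = GFP response versus DMSO above a set limit, roughly screen mean plus 3 SD, cut at about 180% in these data; inconclusive = fewer than 70 cells counted for a yeast strain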;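 note: median GFP fluorescence of the barcode-gated MEP2-GFP cells per well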
AGP1-GFP MLPCN – alters AGP1-GFP fluorescence in TOR pathway yeast screen; S. cerevisiae AGP1-GFP multiplex flow cytometry, 3 h; GFP as percent of DMSO wells; GFP response vs DMSO, % at 10 µM; actives 0.02% (n = 320,000); AID 2066;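 active = GFP response relative to DMSO above a set limit, near screen average plus 3 SD, cut at about 150% in these data; inconclusive = fewer than 70 cells counted for the yeast strain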;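 note: median GFP channel fluorescence of the gated AGP1 strain per well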
RPL19A TOR yeast – yeast TOR pathway RPL19A-GFP modulation; S. cerevisiae RPL19A-GFP strain, flow cytometry, 3 h; stronger effect = lower value; percent response vs DMSO, % at 10 µM; actives 0.3% (n = 330,000);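 active = percent response vs DMSO below 50%; inconclusive = fewer than 70 events counted for the yeast strain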;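 note: median channel GFP fluorescence of the barcoded RPL19A-GFP strain; ratio of sample median GFP to plate DMSO average so 100% = DMSO; lower means less RPL19A-GFP as with rapamycin TOR inhibition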
Efflux pump inh – antifungal efflux pump inhibition, Nile Red retention. S. cerevisiae Candida pump triplex. inhibition, % at 10 µM. actives 0.44% (n = 330,000);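 active = plate passing quality check with inhibition over a set limit, or well fluorescence over plate mean plus 4 SD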;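 note: Nile Red retained in pooled yeast measured as flow cytometry median fluorescence; 0% = buffer negative control and 100% = Enniatin B positive control; higher means more Nile Red kept so more efflux inhibition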
Cmpd fluor yeast – counter-screen for efflux pump inhibitors: compound fluorescence; shares compounds with Efflux pump inh; S. cerevisiae AD/pABC3, flow cytometry; fluorescence ratio to DMSO, % at 10 µM; actives 4% (n = 1,700);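 active = fluorescence ratio to DMSO above its plate's cutoff, the plate mean ratio plus 5 SD, cut at about 210% in these data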;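 note: unstained yeast with no Nile Red so the signal is compound autofluorescence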
CaMdr1 efflux inh – inhibitors of Candida albicans Mdr1 efflux pump | inhibition, % at 10 µM | actives 1% (n = 1,700) | shares compounds with Efflux pump inh | S. cerevisiae AD/CaMDR1, Nile Red efflux, flow cytometry; in the data active = inhibition above about 26%;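 note: 0% = DMSO vehicle and 100% = reference inhibitor; higher means more Nile Red retained so more efflux inhibition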
CaCdr2 efflux inh – Candida Cdr2 efflux pump inhibition; shares compounds with Efflux pump inh; S. cerevisiae AD/CaCDR2, Nile Red retention, flow cytometry; Nile Red retention ratio vs DMSO, % at 10 µM; actives 4% (n = 1,700); AID 588520; in the data active = Nile Red retention ratio vs DMSO above about 190%;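 note: higher ratio means more blocking of Cdr2 efflux of the dye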
CaCdr1 efflux inh – Candida Cdr1 efflux pump inhibition; shares compounds with Efflux pump inh; S. cerevisiae AD/CaCDR1, Nile Red efflux, flow cytometry; inhibition, % at 10 µM; actives 1% (n = 1,700); AID 588522;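 active = inhibition above the screen-wide mean plus twice its standard deviation, cut at about 32% in these data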
* = called active by the depositor; ? = inconclusive; . = not tested or not shown. This is a sample that favours compounds with a hit; in the whole collection about 1.3% have one here.

SMILES | CIT2-GFP yeast | LAP4-GFP MLPCN | MEP2 TOR yeast | AGP1-GFP MLPCN | RPL19A TOR yeast | Efflux pump inh | Cmpd fluor yeast | CaMdr1 efflux inh | CaCdr2 efflux inh | CaCdr1 efflux inh
CC(C)(CNC(=O)CNC(=O)c1ccccc1F)N1CCOCC1 | 95 | 113 | 103 | 104 | 103 | 0 | . | . | . | .
O=c1cc(Nc2cccc(Br)c2)[nH]c(=O)[nH]1 | . | 99 | 107 | 104 | 103 | 0 | . | . | . | .
Cc1cc(/C=N/N2CCN(C)CC2)c(C)n1-c1ccccc1F | 100 | 95 | 101 | 101 | 106 | 0 | . | . | . | .
CCCCOC(=O)c1ccc(NC(C)=O)cc1 | 82 | 104 | 101 | 91 | 96 | 0.6* | 103 | 0 | 106 | 0
Cc1c(NC(=O)Cn2ccc([N+](=O)[O-])n2)c(=O)n(-c2ccccc2)n1C | 93 | 96 | 103 | 97 | 97 | 0.5* | 105 | 0 | 101 | 0
Cn1c(=O)c2cc(S(=O)(=O)NCCC(=O)NC3CCCCCCC3)ccc2n(C)c1=O | 101 | 102 | 103 | 105 | 103 | 8.2* | 98 | 0 | 102 | 0
CC1O[C@@H](OC2C(COC3OC(CO)C(O)[C@H](O)C3O)OC(OC3CC[C@]4(C)C(CC[C@@]5(C)[C@@H]4CC=C4[C@@H]6CC(C)(C)CC[C@]6(CO)C(O)C[C@]45C)C3(C)C)C(O)C2O)C(O)C(O)C1O (stereo not given in full) | 104 | 114 | 105 | 110 | 107 | 1 | . | . | . | .
CCSc1cc(N2CCCC2)nc(-c2ccc(Cl)cc2)n1 | 108 | 110 | 89 | 106 | 101 | 0 | 93 | 0 | 106 | 0
CC(C)(C)c1ccc(/C=N/NC(=O)C[n+]2ccccc2)cc1 | 100 | 90 | 100 | 100 | 100 | 0 | . | . | . | .
CCOC(=O)C1=C(C)Nc2sc(C(=O)c3ccc(OC)cc3)c(N)c2C1c1ccc(C(=O)OC)cc1 (stereo not given) | 90 | 92 | 99 | 96 | 101 | 11* | 106 | 0 | 107 | 0
CCc1nnc2n1N=C(c1ccc(OC)cc1)CS2 | 90 | 109 | 103 | 100 | 96 | 0.8* | 91 | -1 | 87 | 0
CC[n+]1c(/C=C/C=C/N(C(C)=O)c2ccccc2)sc2ccccc21 | 395* | 273* | 514* | 148 | 105 | 1.3* | 309* | 2 | 125 | 1
Cn1nccc1C(=O)N(CCN1CCCCC1)CC1CCCN(C2CCCC2)C1 (stereo not given) | 94 | 104 | 108 | 98 | 98 | 0 | . | . | . | .
N#Cc1cc(C(=O)c2cc(F)ccc2O)cn(-c2nccs2)c1=O | 100 | 78 | 108 | 83 | 110 | 6.7* | 210* | 2 | 95 | 1
O=C(NCc1ccccc1)c1cc2ccc(O)cc2oc1=O | 95 | 95 | 99 | 94 | 96 | 0 | . | . | . | .
O=C(c1ccoc1)N1CCC2(CC1)Oc1ccc(F)cc1C(=O)C21CC(c2ccccc2)=NO1 (stereo not given) | 91 | 99 | 98 | 97 | 96 | 67* | 92 | 95* | 116 | 43*
O=C(NCCS(=O)(=O)N1CCN(c2ccccc2)CC1)C1CC1 | 84 | 95 | 106 | 92 | 100 | 0 | . | . | . | .
CC(C)[C@H](NS(=O)(=O)c1ccc2c(c1)OCCO2)C(=O)OCC(=O)Nc1cccc(Cl)c1Cl | 100 | 93 | 97 | 96 | 102 | 16* | 115 | 0 | 97 | 0
O=S(=O)(c1ccccc1F)N1CCN(Cc2cc3c(cc2Br)OCCO3)CC1 | 112 | 115 | 106 | 111 | 105 | 0 | . | . | . | .
CSc1ccccc1C(=O)OCC(=O)NCCN1C(=O)CSC1=O | 100 | 100 | 105 | 101 | 103 | 0 | . | . | . | .
Cc1nc(SC(C)C(=O)Nc2c(C)n(C)n(-c3ccccc3)c2=O)nc(C)c1C (stereo not given) | 86 | 91 | 97 | 93 | 93 | 0 | . | . | . | .
CC(C)n1cc(/C=C/c2cc[n+](C)cc2)c2ccccc21 | . | . | . | . | . | . | 472* | 1 | 95 | 0
COc1cc(C(C)=O)ccc1OCC(=O)Nc1ccc(Cl)c(S(=O)(=O)N2CCOCC2)c1 | 90 | 82 | 89 | 97 | 92 | 1.0* | 97 | 0 | 94 | 0
COc1ccc(CNC(=O)C2CCCN2S(=O)(=O)c2ccc(C)cc2)cc1 (stereo not given) | 89 | 103 | 93 | 97 | 97 | 0 | . | . | . | .
CC(C(=O)OCC(=O)c1cccc([N+](=O)[O-])c1)N1C(=O)C2C3CCC(C3)C2C1=O (stereo not given) | 106 | 91 | 103 | 97 | 104 | 0 | . | . | . | .
SMILES | CIT2-GFP yeast | LAP4-GFP MLPCN | MEP2 TOR yeast | AGP1-GFP MLPCN | RPL19A TOR yeast | Efflux pump inh | Cmpd fluor yeast | CaMdr1 efflux inh | CaCdr2 efflux inh | CaCdr1 efflux inh
CSCC[C@H](NC(=O)N1CCn2c1nc1ccccc12)C(=O)NC1CC1 | 103 | 91 | 93 | 97 | 98 | 0 | . | . | . | .
COc1ccc(OC)c(S(=O)(=O)N2CCN(c3ccccc3)CC2)c1 | 103 | 101 | 102 | 100 | 98 | 0 | . | . | . | .
CC(C)N(C)CCOC(=O)c1ccccc1Br | 100 | 99 | 100 | 100 | 106 | 13* | 131 | 2 | 163 | 2
Cc1cc(N/N=C/c2ccccc2[N+](=O)[O-])nc(-n2nc(C)cc2C)n1 | 86 | 121 | 92 | 86 | 90 | 0.8* | 97 | -1 | 92 | 0
CCCCOc1ccc(C(=O)N/C(=C\c2ccc([N+](=O)[O-])cc2)C(=O)OCc2ccco2)cc1 | 105 | 96 | 107 | 99 | 104 | 0.4* | 155 | 2 | 116 | 0
Cc1ccc(/C=C\c2nccc3c2[nH]c2ccccc23)cc1 | 104 | 102 | 105 | 101 | 101 | 1.2* | 108 | 0 | 106 | 0
COc1ccc(OC)c(-c2csc(NC(=O)CN3C(=O)C4CCCCC4C3=O)n2)c1 (stereo not given) | 97 | 95 | 101 | 95 | 103 | 0.4* | 103 | 0 | 82 | 0
CCn1c(=O)c2ccccc2n(Cc2ccc([N+](=O)[O-])cc2)c1=O | 90 | 91 | 104 | 96 | 105 | 0.6* | 97 | 0 | 118 | 0
